FBW7 act – human FBW7 E3 ligase activation, primary screen; Q969H0; AlphaScreen FBW7–phospho-cyclin E peptide binding, activator screen; normalized activity (activation), % at 26.1 µM; 650,000 tested, 0.13% active; in the data active = normalized activity above about 1.9%;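 note: purified mutant Fbw7 with reduced substrate affinity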
GPR151 ag – activators of human GPR151 | Q8TDV0 | PathHunter beta-arrestin GPR151 cells, luminescence | activation, % at 11.2 µM | 650,000 tested, 1% active; in the data active = activation above about 4.9%;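 note: 0% = median of compound wells and 100% = cells with positive control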
TEAD-YAP block – TEAD-YAP interaction inhibition. HEK-TIYL cells, TEAD-Gal4/YAP UAS-luciferase luminescence. inhibition, % at 9.12 µM. 640,000 tested, 1.4% active; in the data active = inhibition above about 32%;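 note: 0% = median of test compound wells and 100% = reference inhibitor wells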
MITF inh – human MITF inhibition, primary screen; AlphaScreen MITF homodimerization, bead proximity signal; inhibition, % at 2.6 µM; 650,000 tested, 0.91% active; AID 1259374; in the data active = inhibition above about 50%;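 note: 0% = vehicle wells with protein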
Target sequence (O75030 whole entry, looked up): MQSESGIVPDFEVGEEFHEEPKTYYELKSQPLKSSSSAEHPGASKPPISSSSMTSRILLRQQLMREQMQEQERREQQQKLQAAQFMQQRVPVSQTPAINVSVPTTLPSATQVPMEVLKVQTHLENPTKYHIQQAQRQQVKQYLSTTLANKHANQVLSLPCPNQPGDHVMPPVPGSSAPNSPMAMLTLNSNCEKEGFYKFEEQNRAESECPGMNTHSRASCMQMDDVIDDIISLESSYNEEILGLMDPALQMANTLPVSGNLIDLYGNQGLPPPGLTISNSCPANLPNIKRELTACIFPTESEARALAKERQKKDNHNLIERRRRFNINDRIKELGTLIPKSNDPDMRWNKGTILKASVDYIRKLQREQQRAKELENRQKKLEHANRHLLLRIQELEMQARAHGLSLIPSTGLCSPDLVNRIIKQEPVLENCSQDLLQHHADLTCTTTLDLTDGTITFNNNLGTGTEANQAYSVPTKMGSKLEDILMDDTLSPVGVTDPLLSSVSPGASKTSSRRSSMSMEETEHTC
GPR151 conf act – human GPR151 activation, confirmation screen; shares compounds with GPR151 ag; GPR151 PathHunter beta-arrestin cells, luminescence, 90 min; % of EA-reagent control over plate median; 6,700 tested, under 10 active; AID 1508609; activation, % at 11.2 µM;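 active = mean percent activation across replicates above the confirmation screen cutoff of 4.91%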
GPR119 counter – activates human GPR119 in a GPR151 counter-screen; 6,700 tested, 0.3% active; GPR119 PathHunter beta-arrestin cells, luminescence, 90 min; 0 = compound-well median, 100 = enzyme-acceptor control; shares compounds with GPR151 ag; AID 1508611; activation, % at 11.2 µM;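 active = mean percent activation in the counterscreen above 29.09%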;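 note: counterscreen on off-target GPR119 to flag nonselective hits from the GPR151 activator screen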
* = called active by the depositor. Sampled rows, rich in hits. Any-hit rate of the full collection: about 3.4%.

`CCOC(=O)c1[nH]c(C)c(C(=O)Nc2ccc(C)c(C)c2)c1C` gave FBW7 act 0, GPR151 ag 5.0*, TEAD-YAP block 4, MITF inh -6, GPR151 conf act 0 and GPR119 counter 4.
Cc1ccc(C(C)C)cc1OCCOCCNCCN(C)C was read as FBW7 act 0, GPR151 ag 5.1*, TEAD-YAP block 12, MITF inh -19, GPR151 conf act -1 and GPR119 counter -1.
`CC(=O)Nc1ccc(S(=O)(=O)Nc2ccc(S(=O)(=O)N3CCc4ccccc43)cc2)cc1` gave FBW7 act 0, GPR151 ag 0, TEAD-YAP block 17 and MITF inh 9.
COCC(=O)Nc1nc2ccc(OC)cc2s1 was read as FBW7 act 0, GPR151 ag 8.6*, TEAD-YAP block -53, MITF inh 4, GPR151 conf act -2 and GPR119 counter -11.
`COC(=O)C1=C(C(=O)OC)SC2(S1)C(C(=O)OC)=C(C(=O)OC)SC1=C2c2cc(C)c(C)cc2NC1(C)C` gave FBW7 act -2, GPR151 ag 5.8*, TEAD-YAP block 4, MITF inh 19, GPR151 conf act 1 and GPR119 counter 12.
O=C(Cn1cncn1)c1ccc(Cl)cc1 was read as FBW7 act 0, GPR151 ag 7.8*, TEAD-YAP block -4, MITF inh 0, GPR151 conf act -1 and GPR119 counter -2.
For O=C(CSc1nc2ccccc2c(=O)n1CCC1=CCCCC1)NCCc1ccccc1 the results were FBW7 act 0, GPR151 ag 6.4*, TEAD-YAP block -9, MITF inh -1, GPR151 conf act 0 and GPR119 counter -5.
`O=C(Cn1nc2oc3ccccc3n2c1=O)NC1CCCC1` gave FBW7 act 0, GPR151 ag 7.8*, TEAD-YAP block 2, MITF inh -4, GPR151 conf act 0 and GPR119 counter 9.
For COc1ccc(/C=N/NC(=O)c2ccccc2O)cc1Cn1cc([N+](=O)[O-])cn1 the results were FBW7 act 0, GPR151 ag -1, TEAD-YAP block -8 and MITF inh 0.
Screening N#Cc1ccc(-c2ccc(OC3CCNCC3)cc2)cc1 returned FBW7 act 0, GPR151 ag 0, TEAD-YAP block -42 and MITF inh 18.
O=[N+]([O-])c1ccc(N2CCCCC2)cc1N1CCc2ccccc2C1 was read as FBW7 act 0, GPR151 ag 1, TEAD-YAP block 9 and MITF inh 10.
For Cc1cc(C)n2nc(C(=O)N/N=C/c3ccccc3)nc2n1 the results were FBW7 act 0, GPR151 ag 10*, TEAD-YAP block -4, MITF inh -1, GPR151 conf act -1 and GPR119 counter -8.
For Cc1c(NC(=O)c2ccccc2F)cccc1-c1nc2ncccc2o1 the results were FBW7 act 0, GPR151 ag -2, TEAD-YAP block 1 and MITF inh 19.
CCOc1ccc(N2C(=O)NC(=O)/C(=C\c3ccc(OC)c(OC)c3)C2=O)cc1 was read as FBW7 act 0, GPR151 ag -1, TEAD-YAP block 12 and MITF inh 7.
`CCCNc1nc(Nc2ccc3ncccc3c2)ncc1C` gave FBW7 act 0, GPR151 ag -1, TEAD-YAP block -7 and MITF inh 3.
`CC(=O)N1/C(=C/c2ccncc2)C(=O)c2ccccc21` gave FBW7 act 0, GPR151 ag -2, TEAD-YAP block -1 and MITF inh 5.
For C=CCn1c(C)cc(C(=O)COC(=O)CNC(=O)c2ccc(OCC)c(OCC)c2)c1C the results were FBW7 act 0, GPR151 ag 9.6*, TEAD-YAP block -1, MITF inh 5, GPR151 conf act 0 and GPR119 counter 2.
Screening O=C(Nc1ncc(Cc2cccc(C(F)(F)F)c2)s1)c1cccc([N+](=O)[O-])c1 returned FBW7 act 0, GPR151 ag 5.1*, TEAD-YAP block -2, MITF inh -11, GPR151 conf act 0 and GPR119 counter -6.
`S=c1[nH]nc(-c2ccccc2)n1/N=C/C=C/c1ccco1` gave FBW7 act 0, GPR151 ag 1, TEAD-YAP block -4 and MITF inh 1.
Screening COc1ccc(CNC(=O)c2c(Cl)cccc2Cl)cc1 returned FBW7 act 0, GPR151 ag 5.7*, TEAD-YAP block -2, MITF inh -3, GPR151 conf act 1 and GPR119 counter 10.
Screening COc1ccc(/C=C/C(=O)OCC(=O)c2ccc(Br)s2)cc1OC returned FBW7 act 0, GPR151 ag 0, TEAD-YAP block 14 and MITF inh 2.
Cc1ccc2c(c1)NC(=O)C(CC(=O)NCCCN(Cc1ccccc1)C(C)C)O2 (stereo not drawn) was read as FBW7 act 1, GPR151 ag -2, TEAD-YAP block 16 and MITF inh 18.
Screening CCOc1cc(/C=C2/N=C(c3cccs3)OC2=O)ccc1OS(C)(=O)=O returned FBW7 act 0, GPR151 ag -1, TEAD-YAP block 7 and MITF inh 1.
Screening CC1CC(C)CN(C(=O)c2ccc(N3CC4CC(C3)c3cccc(=O)n3C4)c(NC(=O)c3ccc(F)cc3)c2)C1 (stereo not drawn) returned FBW7 act 0, GPR151 ag 6.3*, TEAD-YAP block -6, MITF inh -8, GPR151 conf act 0 and GPR119 counter 5.
CCOc1ccc2nc(N(CCN(C)C)C(=O)c3cc(Cl)sc3Cl)sc2c1 was read as FBW7 act 0, GPR151 ag 1, TEAD-YAP block -25 and MITF inh -13.
CC(=O)NC(Nc1nnc(-c2ccccc2)s1)C(Cl)(Cl)Cl (stereo not drawn) was read as FBW7 act 0, GPR151 ag 3, TEAD-YAP block 22 and MITF inh -6.
`CC(=O)c1c(C)[nH]c2ccccc2c1=O` gave FBW7 act 0, GPR151 ag 1, TEAD-YAP block -6 and MITF inh -1.
Cc1ccc(F)c(CN2CCN3C(=O)[C@@H]4CCCN4C(=O)[C@H]3C2)c1 was read as FBW7 act 1, GPR151 ag -1, TEAD-YAP block -1 and MITF inh 16.
O=C(c1cccc(F)c1F)N1CCN(c2ccc([N+](=O)[O-])cc2F)CC1 was read as FBW7 act 1, GPR151 ag 0, TEAD-YAP block 2 and MITF inh 4.
Oc1ccc(Br)c2ccc(/C=C/c3ccccc3)nc12 was read as FBW7 act 0, GPR151 ag 0, TEAD-YAP block -23 and MITF inh 13.
For O=C(Nc1nc2c(s1)CCCC2)C1CN(c2nc3ccccc3s2)C1 the results were FBW7 act 0, GPR151 ag 9.8*, TEAD-YAP block -17, MITF inh 3, GPR151 conf act 0 and GPR119 counter -1.
CC(/C=C/c1ccco1)=N\NC(=O)CNC(=O)c1ccc2c(c1)OCO2 was read as FBW7 act 0, GPR151 ag 0, TEAD-YAP block -11 and MITF inh -1.
